Experimental data published in PMC5540273 (PLoS ONE, 2017).

Key:
AAK1 = settings: concentration: 1 μM, replicates: in singlicate; n = 1
ABL1-nonphosphorylated = settings: concentration: 1 μM, replicates: in singlicate; n = 1
ABL1-phosphorylated = settings: concentration: 1 μM, replicates: in singlicate; n = 1
ABL2 = settings: concentration: 1 μM, replicates: in singlicate; n = 1
ACVR1B = settings: concentration: 1 μM, replicates: in singlicate; n = 1
ACVR1 = settings: concentration: 1 μM, replicates: in singlicate; n = 1
ACVR2A = settings: concentration: 1 μM, replicates: in singlicate; n = 1
ACVR2B = settings: concentration: 1 μM, replicates: in singlicate; n = 1
ACVRL1 = settings: concentration: 1 μM, replicates: in singlicate; n = 1
ADCK3 = system: T1, ADCK3; settings: concentration: 1 μM, replicates: in singlicate; n = 1
T1 construct: gene CABC1

ADCK4 = settings: concentration: 1 μM, replicates: in singlicate; n = 1
AKT1 = settings: concentration: 1 μM, replicates: in singlicate; n = 1
AKT2 = settings: concentration: 1 μM, replicates: in singlicate; n = 1
AKT3 = settings: concentration: 1 μM, replicates: in singlicate; n = 1
ALK = settings: concentration: 1 μM, replicates: in singlicate; n = 1
AMPK-alpha1 = system: T2, AMPK-alpha1; settings: concentration: 1 μM, replicates: in singlicate; n = 1
T2 construct: gene PRKAA1

p38-alpha = system: T3, p38-alpha
T3 construct: gene MAPK14

YSK4 = system: T4, YSK4
T4 construct: gene MAP3K19
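For %Inh in this document: KINOMEscan kinase panel screen.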
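For Kd in this document: kd values determined as follow-up on hits from a single-replicate KINOMEscan panel screen.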

Compound	%Inh (AAK1) [%]	%Inh (ABL1-nonphosphorylated) [%]	%Inh (ABL1-phosphorylated) [%]	%Inh (ABL2) [%]	%Inh (ACVR1B) [%]	%Inh (ACVR1) [%]	%Inh (ACVR2A) [%]	%Inh (ACVR2B) [%]	%Inh (ACVRL1) [%]	%Inh (ADCK3) [%]	%Inh (ADCK4) [%]	%Inh (AKT1) [%]	%Inh (AKT2) [%]	%Inh (AKT3) [%]	%Inh (ALK) [%]	%Inh (AMPK-alpha1) [%]	Kd (p38-alpha) [µM]	Kd (YSK4) [µM]	Kd (ZAK) [µM]
[2H]C([2H])(c1cccc(C(F)(F)F)c1C)n1ccn2c(=O)nc(N3CCOCC3)cc12 [GSK2336394]	0	0	0	17	0	0	0	1	31	8	28	0	0	0	17	0	–	–	–
COc1ccc(Nc2ncc(C#N)c(Nc3ccccc3C(N)=O)n2)cc1N1CCN(C)CC1.Cl [GSK1558669]	97.2	100	100	99.2	33	33	0	0	0	0	52	8	63	0	95.7	97.3	–	–	–
N#Cc1c(N2CCOCC2)sc(-c2ccn[nH]2)c1-c1ccc(Cl)cc1	70	42	0	9	15	0	0	0	0	12	0	0	0	0	0	9	–	–	–
Cc1cccc(-c2nc(-c3ccc(S(C)(=O)=O)cc3)sc2-c2ccncc2)c1	8	0	0	29	0	0	0	0	0	0	0	0	20	0	5	1	0.54	–	–
NS(=O)(=O)c1cccc(-c2ccc3ncc(N4CCOCC4)nc3c2)c1 [GSK1535721]	26	1	0	0	0	21	0	0	0	28	9	0	4	0	6	1	–	3.4	–
O=C(NCCNc1ccnc(Nc2ccc(F)cc2)n1)c1cc2ccccc2s1 [GSK1379874]	0	0	0	7	0	9	0	0	0	0	27	0	0	0	5	0	–	–	> 10
COc1ccc(S(=O)(=O)NC2CCN(c3cc(C)nc(Nc4cccc(C#N)c4)n3)CC2)cc1.O=C(O)C(F)(F)F [GSK1653539]	0	0	0	1	0	0	0	0	0	20	35	0	0	0	5	0	–	–	–
O=C1NC(=O)C(N2CCc3ccccc32)=C1c1cccc(Cl)c1 [SB-408010]	2	33	0	10	14	0	0	7	13	17	0	5	0	5	0	0	–	–	–
Nc1nccc(-c2c(-c3ccc(F)cc3)ncn2C2CCN(CC(F)(F)F)CC2)n1 [SB-236560]	5	46	0	0	0	19	0	0	0	0	47	0	0	0	29	0	–	–	–
COc1cc2ncn(-c3cc(OCc4sccc4Cl)c(C(N)=O)s3)c2cc1OC [GSK448459]	42	0	3	17	0	18	0	0	0	0	39	0	1	0	21	0	–	–	–
Cc1cccc(Cn2ccn3c(=O)cc(N4CCOCC4)nc23)c1 [GSK2297542]	15	7	0	13	0	0	0	4	6	27	44	0	4	0	36	1	–	–	–
Fc1ccc(-c2nn3c(OCC(F)(F)F)cccc3c2-c2ccncc2)cc1 [GW514784]	0	0	0	5	61	13	0	0	0	18	46	0	0	0	0	0	–	–	–
O=C(NOCC1CC1)c1ccc(F)c(F)c1Nc1ccc(I)cc1Cl	0	0	0	0	0	0	0	0	0	0	0	0	0	0	0	0	–	–	–
COc1cc2c(cc1OC[C@@H](O)CO)ncc1c3ccc(C#N)cc3[nH]c21	78	49	21	0	0	0	0	1	0	0	0	0	0	0	15	0	–	–	–
Cc1nnc(-c2ccc3ncc(-c4ccc(S(C)=O)cc4)n3c2)o1 (stereo not drawn)	41	44	6	7	0	0	0	0	0	0	18	3	15	2	40	1	–	–	–
CN(C1=C(c2ccccc2)C(=O)NC1=O)c1ccccc1 [SB-334860]	7	0	0	0	0	1	0	4	0	12	15	0	23	0	0	0	–	–	–
CCn1cnc2c(N)ncnc21 [GW345098]	0	33	35	12	0	7	0	0	8	19	0	0	0	0	0	29	–	–	–
COc1ccc(Nc2nccc(N3CCC(NC(=O)Nc4cc(C)ccc4C)C3)n2)cc1 (stereo not drawn) [GSK1379741]	17	0	0	14	0	0	0	0	0	0	32	0	10	0	25	0	–	–	–
CNc1ncnc2[nH]ncc12 [SKF-18355]	0	34	11	0	4	0	4	40	0	0	10	0	0	4	0	0	–	–	–
O=c1cc(N2CCOCC2)nc2n(Cc3cccc(Cl)c3Cl)c(C3CC3)nn12 [GSK2358994]	14	28	20	5	0	0	0	0	9	11	0	12	0	0	0	5	–	–	–
Fc1ccc(-c2ncn(CCCN3CCOCC3)c2-c2cccnc2)cc1 [SB-211743]	0	30	34	0	0	2	0	0	6	1	0	0	0	10	0	4	–	–	–
O=C(c1ccc(-c2cc(-c3c[nH]nc3-c3ccccn3)ccn2)cc1)N1CCOCC1 [GW812171]	0	36	29	2	76	0	0	0	0	0	0	5	0	0	5	19	–	–	–
COc1cc(Nc2nccc(N3CCC(NC(=O)c4cccc(NC(C)=O)c4)C3)n2)cc(OC)c1OC (stereo not drawn) [GSK1379754]	76	0	0	13	0	63	17	18	0	10	36	0	0	0	29	8	–	–	–
CC(=O)Nc1ccc(COc2ccc(Nc3ccnc4cc(-c5ccccn5)ccc34)cc2)cc1.Cl [GW440148]	13	35	19	11	0	0	0	59	3	18	26	0	15	0	6	0	–	–	–
